These results are taken from paper PMC7862700, “An all-to-all approach to the identification of sequence-specific readers for epigenetic DNA modifications on cytosine”.

What all share (assay): DAPPL (digital affinity profiling via proximity ligation, sequencing); 10 mM Tris-HCl pH 7.5, 50 mM NaCl, 1 mM DTT, 4% glycerol, room temperature, 30 min; GST-TFs on glutathione beads, 16-mer random dsDNA library, 0.1% formaldehyde crosslink after washing; high values mean tight binding
One experiment deals with T1, FLI1 (Homo sapiens, UniProt Q01543 1-452).
T1 sequence: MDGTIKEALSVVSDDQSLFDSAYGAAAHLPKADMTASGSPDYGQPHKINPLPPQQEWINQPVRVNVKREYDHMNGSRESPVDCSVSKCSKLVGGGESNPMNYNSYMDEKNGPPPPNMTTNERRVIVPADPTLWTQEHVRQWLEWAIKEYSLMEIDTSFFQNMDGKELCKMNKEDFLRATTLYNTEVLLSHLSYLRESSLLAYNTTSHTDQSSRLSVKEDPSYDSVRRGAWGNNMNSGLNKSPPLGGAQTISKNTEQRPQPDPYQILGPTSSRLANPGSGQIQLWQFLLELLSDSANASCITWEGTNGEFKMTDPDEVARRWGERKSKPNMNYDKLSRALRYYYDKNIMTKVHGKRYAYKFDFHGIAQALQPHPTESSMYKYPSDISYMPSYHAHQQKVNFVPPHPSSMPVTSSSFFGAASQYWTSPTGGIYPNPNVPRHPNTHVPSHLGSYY
Particulars: protein: recombinant; tags: N-terminal GST; dsDNA, one strand shown. The method in brief:
(§1)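 Binding signal is given per hexamer as its read frequency for a factor divided by its frequency in the tag-only sample. GST-fused human transcription factors were expressed in yeast, captured on glutathione beads, barcoded with DNA and pooled with that sample, then incubated with 200 nmole of a 16-mer random double-stranded DNA library in Tris/NaCl/DTT/glycerol buffer for 30 min at room temperature. The pools were then washed, crosslinked, proximity-ligated, amplified by PCR and sequenced on an Illumina NextSeq500.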

The target in another experiment is T2, ELK1 (Homo sapiens, UniProt P19419 1-428).
T2 sequence: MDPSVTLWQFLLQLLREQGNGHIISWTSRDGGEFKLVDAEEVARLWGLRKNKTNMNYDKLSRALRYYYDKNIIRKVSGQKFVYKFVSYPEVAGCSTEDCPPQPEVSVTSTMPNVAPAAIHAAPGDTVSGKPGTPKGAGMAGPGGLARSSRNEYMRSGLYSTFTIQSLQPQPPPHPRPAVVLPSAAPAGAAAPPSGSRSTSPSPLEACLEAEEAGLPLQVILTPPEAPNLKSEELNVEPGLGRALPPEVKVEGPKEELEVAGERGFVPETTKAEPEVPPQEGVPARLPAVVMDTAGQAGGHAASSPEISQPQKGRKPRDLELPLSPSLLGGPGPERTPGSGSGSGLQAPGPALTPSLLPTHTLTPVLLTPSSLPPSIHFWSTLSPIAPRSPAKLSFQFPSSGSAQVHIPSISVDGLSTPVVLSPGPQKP
The following applies: protein: recombinant; tags: N-terminal GST; dsDNA, one strand shown. The method in brief:
as §1

The target in a further experiment is T3, GABPA (Homo sapiens, UniProt Q06546 1-454).
T3 sequence: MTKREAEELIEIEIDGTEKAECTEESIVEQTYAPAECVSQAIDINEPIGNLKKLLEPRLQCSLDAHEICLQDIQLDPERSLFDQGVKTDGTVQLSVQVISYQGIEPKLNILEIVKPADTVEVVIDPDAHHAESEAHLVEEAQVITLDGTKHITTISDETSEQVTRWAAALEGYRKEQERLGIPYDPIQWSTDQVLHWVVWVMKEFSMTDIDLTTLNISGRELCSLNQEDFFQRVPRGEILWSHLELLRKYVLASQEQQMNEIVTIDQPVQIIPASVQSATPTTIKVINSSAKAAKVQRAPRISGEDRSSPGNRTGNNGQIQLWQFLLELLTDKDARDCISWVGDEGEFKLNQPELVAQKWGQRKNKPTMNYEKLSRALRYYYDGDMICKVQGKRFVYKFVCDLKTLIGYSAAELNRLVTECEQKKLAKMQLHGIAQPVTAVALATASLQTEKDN
The following applies: protein: recombinant; tags: N-terminal GST; dsDNA, one strand shown. In a few lines: as §1

The target of the next experiment is T4, ERG (Homo sapiens, UniProt P11308 1-479).
T4 sequence: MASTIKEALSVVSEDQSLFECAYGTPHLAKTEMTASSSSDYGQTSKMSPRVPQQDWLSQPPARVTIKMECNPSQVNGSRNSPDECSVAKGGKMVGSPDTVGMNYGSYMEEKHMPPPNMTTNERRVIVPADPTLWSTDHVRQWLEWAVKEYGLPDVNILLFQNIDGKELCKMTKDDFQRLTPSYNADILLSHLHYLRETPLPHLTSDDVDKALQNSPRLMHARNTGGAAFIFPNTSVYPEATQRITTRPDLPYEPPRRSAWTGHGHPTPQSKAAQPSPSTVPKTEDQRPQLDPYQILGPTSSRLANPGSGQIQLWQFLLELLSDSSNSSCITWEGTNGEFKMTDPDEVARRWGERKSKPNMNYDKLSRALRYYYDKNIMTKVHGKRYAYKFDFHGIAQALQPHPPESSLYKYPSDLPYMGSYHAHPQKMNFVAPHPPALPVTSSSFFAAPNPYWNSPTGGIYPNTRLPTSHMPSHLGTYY
Particulars: protein: recombinant; tags: N-terminal GST; dsDNA, one strand shown. The method in brief:
as §1

Another experiment deals with ELF1 (Homo sapiens, UniProt P32519 1-619). Particulars: protein: recombinant; tags: N-terminal GST; dsDNA, one strand shown. The method in brief:
as §1

The target in the next experiment is T5, EHF (Homo sapiens, UniProt Q9NZC4 1-300).
T5 sequence: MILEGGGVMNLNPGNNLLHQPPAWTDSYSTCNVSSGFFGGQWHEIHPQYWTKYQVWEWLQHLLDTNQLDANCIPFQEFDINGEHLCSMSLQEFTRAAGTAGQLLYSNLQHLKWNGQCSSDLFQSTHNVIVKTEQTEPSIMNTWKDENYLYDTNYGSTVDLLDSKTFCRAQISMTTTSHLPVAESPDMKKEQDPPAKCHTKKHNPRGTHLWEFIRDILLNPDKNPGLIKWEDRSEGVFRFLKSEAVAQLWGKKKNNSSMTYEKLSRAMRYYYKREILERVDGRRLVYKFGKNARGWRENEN
Particulars: protein: recombinant; tags: N-terminal GST; dsDNA, one strand shown. In a few lines:
as §1

The target of another experiment is SPI1 (Homo sapiens, UniProt P17947 1-270). Particulars: protein: recombinant; tags: N-terminal GST; dsDNA, one strand shown. In a few lines:
as §1

The target of the next experiment is SPIB (Homo sapiens, UniProt Q01892 1-262). The following applies: protein: recombinant; tags: N-terminal GST; dsDNA, one strand shown. In a few lines: as §1
Chain of SPIB (Q01892 whole entry): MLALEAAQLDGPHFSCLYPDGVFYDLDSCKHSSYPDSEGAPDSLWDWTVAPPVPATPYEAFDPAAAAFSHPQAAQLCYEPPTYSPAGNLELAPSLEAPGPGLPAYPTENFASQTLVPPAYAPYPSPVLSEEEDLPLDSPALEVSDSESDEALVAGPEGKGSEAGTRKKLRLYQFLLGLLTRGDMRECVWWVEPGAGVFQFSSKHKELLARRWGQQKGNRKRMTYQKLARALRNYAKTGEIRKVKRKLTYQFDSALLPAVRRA
A further experiment addresses T6, ELK3 (Homo sapiens, UniProt P41970 1-407).
T6 sequence: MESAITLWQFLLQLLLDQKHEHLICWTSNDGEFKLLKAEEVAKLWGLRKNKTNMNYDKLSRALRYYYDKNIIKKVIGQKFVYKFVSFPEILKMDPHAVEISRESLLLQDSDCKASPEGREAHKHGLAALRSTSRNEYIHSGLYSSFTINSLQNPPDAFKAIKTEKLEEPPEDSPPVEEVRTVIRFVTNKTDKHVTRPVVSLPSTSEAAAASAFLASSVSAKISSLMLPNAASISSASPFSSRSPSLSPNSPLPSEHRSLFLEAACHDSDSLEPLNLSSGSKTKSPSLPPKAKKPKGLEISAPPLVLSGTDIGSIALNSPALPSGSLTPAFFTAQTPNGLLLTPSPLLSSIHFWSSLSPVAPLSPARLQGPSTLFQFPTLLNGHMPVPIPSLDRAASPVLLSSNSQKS
Particulars: protein: recombinant; tags: N-terminal GST; dsDNA, one strand shown. The method in brief:
as §1

The next experiment has as its target T7, FEV (Homo sapiens, UniProt Q99581 1-238).
T7 sequence: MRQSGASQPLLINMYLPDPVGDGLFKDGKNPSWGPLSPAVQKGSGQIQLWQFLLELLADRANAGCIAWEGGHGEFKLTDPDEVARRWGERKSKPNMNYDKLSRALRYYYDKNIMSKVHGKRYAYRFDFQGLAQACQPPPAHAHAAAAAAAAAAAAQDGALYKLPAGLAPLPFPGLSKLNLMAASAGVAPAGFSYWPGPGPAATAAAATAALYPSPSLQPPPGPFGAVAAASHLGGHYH
The following applies: protein: recombinant; tags: N-terminal GST; dsDNA, one strand shown. The method in brief:
as §1

Another experiment addresses ETV5 (Homo sapiens, UniProt P41161 1-510). The following applies: protein: recombinant; tags: N-terminal GST; dsDNA, one strand shown. The method in brief:
as §1

The next experiment deals with HSF1 (Homo sapiens, UniProt Q00613 1-529). Particulars: protein: recombinant; tags: N-terminal GST; chain copies: 3; dsDNA, one strand shown. The method in brief:
as §1

The next experiment has as its target T8, SPIC (Homo sapiens, UniProt Q8N5J4 1-248).
T8 sequence: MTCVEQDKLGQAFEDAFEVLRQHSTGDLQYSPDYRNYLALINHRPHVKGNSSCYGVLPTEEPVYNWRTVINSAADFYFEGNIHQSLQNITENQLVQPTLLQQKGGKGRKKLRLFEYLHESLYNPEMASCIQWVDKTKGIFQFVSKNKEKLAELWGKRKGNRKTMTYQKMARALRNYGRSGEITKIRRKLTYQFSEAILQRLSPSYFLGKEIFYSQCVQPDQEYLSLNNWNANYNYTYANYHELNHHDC
Particulars: protein: recombinant; tags: N-terminal GST; dsDNA, one strand shown. The method in brief:
as §1

The target in the next experiment is ELF4 (Homo sapiens, UniProt Q99607 1-663). Particulars: protein: recombinant; tags: N-terminal GST; dsDNA, one strand shown. In a few lines: as §1
Chain of ELF4 (Q99607 whole entry): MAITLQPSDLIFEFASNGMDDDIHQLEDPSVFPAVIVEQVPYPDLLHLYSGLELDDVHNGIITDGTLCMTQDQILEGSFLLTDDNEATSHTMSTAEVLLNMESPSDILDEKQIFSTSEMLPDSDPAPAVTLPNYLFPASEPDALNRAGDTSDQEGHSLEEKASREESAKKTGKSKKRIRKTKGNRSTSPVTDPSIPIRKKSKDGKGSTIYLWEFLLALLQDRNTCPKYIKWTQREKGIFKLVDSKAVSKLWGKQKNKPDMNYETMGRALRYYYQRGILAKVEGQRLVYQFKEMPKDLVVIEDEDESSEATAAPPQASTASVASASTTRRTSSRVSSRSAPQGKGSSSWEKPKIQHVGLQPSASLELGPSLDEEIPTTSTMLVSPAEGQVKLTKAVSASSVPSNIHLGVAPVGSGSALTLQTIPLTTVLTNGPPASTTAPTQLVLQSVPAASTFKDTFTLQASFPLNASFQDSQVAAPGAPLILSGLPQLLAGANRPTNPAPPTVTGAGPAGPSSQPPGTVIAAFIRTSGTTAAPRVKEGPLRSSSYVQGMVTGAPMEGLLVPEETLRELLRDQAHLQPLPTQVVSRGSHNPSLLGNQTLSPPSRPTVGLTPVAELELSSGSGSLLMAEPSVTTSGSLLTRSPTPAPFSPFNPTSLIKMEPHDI
A further experiment has as its target T9, ELK4 (Homo sapiens, UniProt P28324-2 1-405).
T9 sequence: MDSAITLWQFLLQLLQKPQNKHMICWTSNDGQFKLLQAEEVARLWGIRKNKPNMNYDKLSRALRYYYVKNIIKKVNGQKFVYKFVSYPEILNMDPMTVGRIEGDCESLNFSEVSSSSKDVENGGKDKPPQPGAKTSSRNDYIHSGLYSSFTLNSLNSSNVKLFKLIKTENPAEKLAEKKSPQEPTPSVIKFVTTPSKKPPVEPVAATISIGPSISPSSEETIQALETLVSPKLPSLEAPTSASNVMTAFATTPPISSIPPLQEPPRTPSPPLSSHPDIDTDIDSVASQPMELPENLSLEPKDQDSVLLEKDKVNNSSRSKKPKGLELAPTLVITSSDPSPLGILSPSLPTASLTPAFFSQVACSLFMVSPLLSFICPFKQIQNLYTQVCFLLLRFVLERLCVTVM
The following applies: protein: recombinant; tags: N-terminal GST; dsDNA, one strand shown. The method in brief: as §1

The target of another experiment is T10, ETV2 (Homo sapiens, UniProt O00321 1-342).
T10 sequence: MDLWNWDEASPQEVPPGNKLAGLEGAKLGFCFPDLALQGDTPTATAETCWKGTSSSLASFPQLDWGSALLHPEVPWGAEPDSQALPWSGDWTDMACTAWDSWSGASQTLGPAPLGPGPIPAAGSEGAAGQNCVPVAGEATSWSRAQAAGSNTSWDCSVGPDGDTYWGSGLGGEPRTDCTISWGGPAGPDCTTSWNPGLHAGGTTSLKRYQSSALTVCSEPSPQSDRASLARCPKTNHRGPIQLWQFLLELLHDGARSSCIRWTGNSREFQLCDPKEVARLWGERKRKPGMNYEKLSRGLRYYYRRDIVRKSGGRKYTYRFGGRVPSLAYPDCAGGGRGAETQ
The following applies: protein: recombinant; tags: N-terminal GST; dsDNA, one strand shown. In a few lines: as §1

The next experiment deals with T11, ELF3 (Homo sapiens, UniProt P78545 1-371).
T11 sequence: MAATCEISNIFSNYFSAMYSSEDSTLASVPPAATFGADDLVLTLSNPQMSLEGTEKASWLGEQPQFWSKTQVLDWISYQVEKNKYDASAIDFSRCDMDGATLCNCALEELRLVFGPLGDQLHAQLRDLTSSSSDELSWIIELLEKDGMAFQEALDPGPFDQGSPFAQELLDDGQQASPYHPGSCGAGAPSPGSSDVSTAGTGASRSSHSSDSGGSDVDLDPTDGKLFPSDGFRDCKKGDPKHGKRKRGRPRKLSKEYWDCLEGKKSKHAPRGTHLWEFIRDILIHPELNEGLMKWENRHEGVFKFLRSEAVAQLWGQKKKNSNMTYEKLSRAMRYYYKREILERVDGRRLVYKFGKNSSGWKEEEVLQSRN
Particulars: protein: recombinant; tags: N-terminal GST; dsDNA, one strand shown. The method in brief:
as §1

Another experiment concerns the target CRX (Homo sapiens, UniProt O43186 1-299). The following applies: protein: recombinant; tags: N-terminal GST; dsDNA, one strand shown. The method in brief:
as §1

The target in a further experiment is ETV1 (Homo sapiens, UniProt P50549 1-477). Particulars: protein: recombinant; tags: N-terminal GST; dsDNA, one strand shown. In a few lines: as §1
Chain of ETV1 (P50549 whole entry): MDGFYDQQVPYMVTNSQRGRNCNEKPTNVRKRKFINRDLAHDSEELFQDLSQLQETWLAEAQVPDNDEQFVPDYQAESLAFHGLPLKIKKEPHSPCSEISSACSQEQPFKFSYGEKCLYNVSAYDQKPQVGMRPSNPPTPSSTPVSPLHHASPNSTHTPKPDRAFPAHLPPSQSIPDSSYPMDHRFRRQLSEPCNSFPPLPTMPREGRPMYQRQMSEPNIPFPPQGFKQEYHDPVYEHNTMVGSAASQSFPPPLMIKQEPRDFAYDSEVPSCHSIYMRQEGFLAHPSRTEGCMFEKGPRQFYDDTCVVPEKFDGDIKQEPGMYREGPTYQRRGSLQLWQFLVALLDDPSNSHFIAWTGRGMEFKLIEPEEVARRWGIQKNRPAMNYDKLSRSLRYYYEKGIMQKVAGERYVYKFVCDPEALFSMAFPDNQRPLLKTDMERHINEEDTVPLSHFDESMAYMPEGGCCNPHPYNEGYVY

Chain of ETV5 (P41161 whole entry): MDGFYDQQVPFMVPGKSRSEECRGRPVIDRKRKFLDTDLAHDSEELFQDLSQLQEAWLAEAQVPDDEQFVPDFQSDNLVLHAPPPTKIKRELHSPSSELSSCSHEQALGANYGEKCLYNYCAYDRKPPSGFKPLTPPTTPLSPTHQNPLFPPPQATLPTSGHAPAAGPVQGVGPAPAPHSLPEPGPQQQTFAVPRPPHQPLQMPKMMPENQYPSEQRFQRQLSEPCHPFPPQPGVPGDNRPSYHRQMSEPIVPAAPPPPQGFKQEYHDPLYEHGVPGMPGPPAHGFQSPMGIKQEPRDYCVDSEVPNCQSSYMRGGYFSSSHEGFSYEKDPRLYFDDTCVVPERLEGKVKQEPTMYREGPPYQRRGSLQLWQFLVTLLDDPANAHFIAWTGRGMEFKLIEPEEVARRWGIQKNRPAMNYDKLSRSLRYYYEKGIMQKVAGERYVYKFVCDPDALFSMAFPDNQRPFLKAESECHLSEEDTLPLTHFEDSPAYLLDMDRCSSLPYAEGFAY
Chain of ELF1 (P32519 whole entry): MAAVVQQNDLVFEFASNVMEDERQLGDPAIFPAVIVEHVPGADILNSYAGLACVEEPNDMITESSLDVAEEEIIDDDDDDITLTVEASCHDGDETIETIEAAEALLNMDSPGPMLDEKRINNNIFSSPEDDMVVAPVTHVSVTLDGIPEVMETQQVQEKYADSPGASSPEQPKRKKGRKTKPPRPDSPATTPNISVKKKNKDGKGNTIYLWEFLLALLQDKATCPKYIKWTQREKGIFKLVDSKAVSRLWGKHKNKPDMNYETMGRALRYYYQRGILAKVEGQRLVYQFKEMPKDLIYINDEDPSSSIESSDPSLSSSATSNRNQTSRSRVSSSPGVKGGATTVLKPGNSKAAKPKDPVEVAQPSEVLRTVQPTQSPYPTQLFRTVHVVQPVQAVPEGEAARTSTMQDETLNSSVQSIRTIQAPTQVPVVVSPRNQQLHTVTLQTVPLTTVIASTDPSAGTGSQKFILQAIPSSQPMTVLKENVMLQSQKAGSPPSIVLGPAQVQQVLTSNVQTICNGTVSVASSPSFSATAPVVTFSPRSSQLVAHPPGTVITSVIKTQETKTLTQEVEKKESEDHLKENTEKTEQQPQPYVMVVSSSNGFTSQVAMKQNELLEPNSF
Chain of HSF1 (Q00613 whole entry): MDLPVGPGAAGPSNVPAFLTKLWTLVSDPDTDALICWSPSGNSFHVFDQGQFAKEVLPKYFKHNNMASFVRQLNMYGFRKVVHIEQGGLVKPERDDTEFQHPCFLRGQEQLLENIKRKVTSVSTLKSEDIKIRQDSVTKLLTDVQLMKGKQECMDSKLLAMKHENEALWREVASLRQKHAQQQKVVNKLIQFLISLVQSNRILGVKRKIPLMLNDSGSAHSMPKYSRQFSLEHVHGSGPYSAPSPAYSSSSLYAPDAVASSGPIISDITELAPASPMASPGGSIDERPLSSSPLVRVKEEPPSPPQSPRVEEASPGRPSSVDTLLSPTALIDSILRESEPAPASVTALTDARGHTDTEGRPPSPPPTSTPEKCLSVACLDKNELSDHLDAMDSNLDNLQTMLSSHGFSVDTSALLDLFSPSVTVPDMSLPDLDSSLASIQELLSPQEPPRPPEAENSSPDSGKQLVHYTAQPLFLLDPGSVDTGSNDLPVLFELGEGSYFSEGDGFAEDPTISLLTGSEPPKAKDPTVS
Chain of CRX (O43186 whole entry): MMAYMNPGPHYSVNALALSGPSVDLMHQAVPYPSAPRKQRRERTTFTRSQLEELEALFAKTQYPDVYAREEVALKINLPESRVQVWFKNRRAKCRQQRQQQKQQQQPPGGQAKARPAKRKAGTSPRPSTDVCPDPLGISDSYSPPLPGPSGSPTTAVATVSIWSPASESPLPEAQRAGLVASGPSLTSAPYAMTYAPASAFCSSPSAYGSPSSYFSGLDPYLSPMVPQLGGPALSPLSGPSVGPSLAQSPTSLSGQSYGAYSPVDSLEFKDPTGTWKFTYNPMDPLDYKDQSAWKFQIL

For the sequence AAAGAA, the binding signal was 1.18 fold enrichment (6-mer frequency, TF over GST control) with FLI1; 1.24 fold enrichment (6-mer frequency, TF over GST control) in the experiment with ELK1; 1.23 fold enrichment (6-mer frequency, TF over GST control) in the experiment with GABPA; 1.27 fold enrichment (6-mer frequency, TF over GST control) with ERG; 1.28 fold enrichment (6-mer frequency, TF over GST control) in the experiment with ELF1; 1.32 fold enrichment (6-mer frequency, TF over GST control) in the experiment with EHF. Besides, the binding signal with SPI1 was 1.32 fold enrichment (6-mer frequency, TF over GST control); with SPIB it was 1.24 fold enrichment (6-mer frequency, TF over GST control); with ELK3, 1.3 fold enrichment (6-mer frequency, TF over GST control); in the experiment with FEV it was 1.23 fold enrichment (6-mer frequency, TF over GST control); with ETV5 it was 1.22 fold enrichment (6-mer frequency, TF over GST control); with HSF1, 1.99 fold enrichment (6-mer frequency, TF over GST control). Moreover, the binding signal with SPIC was 1.17 fold enrichment (6-mer frequency, TF over GST control); in the experiment with ELF4 it was 1.29 fold enrichment (6-mer frequency, TF over GST control); in the experiment with ELK4, 1.32 fold enrichment (6-mer frequency, TF over GST control); with ETV2, 1.25 fold enrichment (6-mer frequency, TF over GST control); in the experiment with ELF3 it was 1.29 fold enrichment (6-mer frequency, TF over GST control); with CRX it was 1.48 fold enrichment (6-mer frequency, TF over GST control). In addition, the binding signal with ETV1 is 1.29 fold enrichment (6-mer frequency, TF over GST control).
